{
  "source": "PubChem BioAssay AID588342",
  "about": "(National Center for Advancing Translational Sciences (NCATS), 2011)",
  "note": "The campaign covered roughly 360,000 compounds. About 25,000 (6.9%) were called active. Inconclusive results (about 9%) are left out. The call rests on the fitted dose curve; in most records, active means well fitted inhibition curve with a large enough effect; inconclusive means small, poorly fitted or top-dose-only effect; inactive means flat fitted curve, though single readings scatter. What follows is part of a selection rich in actives, with near analogues and random picks from the rest. Potency means the concentration at half of the fitted maximal effect.",
  "data": [
    {"target": "Luciferin 4-monooxygenase (Photinus pyralis) (UniProt P08659)", "sequence (P08659 whole entry, looked up)": "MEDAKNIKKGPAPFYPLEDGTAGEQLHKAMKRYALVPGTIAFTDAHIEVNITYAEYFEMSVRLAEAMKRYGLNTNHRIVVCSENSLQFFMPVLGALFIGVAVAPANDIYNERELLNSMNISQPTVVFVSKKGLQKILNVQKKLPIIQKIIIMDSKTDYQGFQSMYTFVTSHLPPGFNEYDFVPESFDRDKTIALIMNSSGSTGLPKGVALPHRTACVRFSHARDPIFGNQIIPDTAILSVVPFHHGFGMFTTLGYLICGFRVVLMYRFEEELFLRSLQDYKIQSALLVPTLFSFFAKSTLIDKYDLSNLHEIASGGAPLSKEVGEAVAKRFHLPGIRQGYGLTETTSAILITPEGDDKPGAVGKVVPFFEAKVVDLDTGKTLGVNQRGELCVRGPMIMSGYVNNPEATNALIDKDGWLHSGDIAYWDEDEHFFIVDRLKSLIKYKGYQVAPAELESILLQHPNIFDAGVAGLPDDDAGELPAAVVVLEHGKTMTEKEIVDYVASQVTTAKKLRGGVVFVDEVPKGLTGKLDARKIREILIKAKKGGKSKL", "experiment": "qHTS profiling assay for firefly luciferase inhibitor/activator using purifed enzyme and Km concentrations of substrates (counterscreen for miR-21 project); further: nearly all actives have a fitted effect of over 55% in size;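 on activity change, negative = inhibition: plate controls were vehicle for no effect and reference inhibitor for full effect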", "settings": "purified FLuc, luminescence inhibition; series mostly up to 57.5 µM; activity change, negative = inhibition: at the top concentration", "how_it_was_run": "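Purified P. pyralis luciferase (10nM final) with 10uM D-luciferin and 10uM ATP (Km levels) in 50mM Tris acetate pH 7.5, 10mM Mg acetate, 0.01% Tween-20, 0.05% BSA; qHTS 6-point titration, ~60 µM downward; luminescence read.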", "values": [
      {"smiles": "CN(C(=O)CSc1nc2ccc(NC(=O)COc3ccccc3)cc2s1)c1ccccc1", "activity change, negative = inhibition": "-14.5% (inactive)"},
      {"smiles": "Cc1ccc(-c2csc(NC(=O)C3=COCCO3)n2)cc1C", "Potency": "6.75 µM (active)"},
      {"smiles": "COc1cccc(CNC(=O)CCCC(=O)Nc2cccc([N+](=O)[O-])c2)c1", "activity change, negative = inhibition": "-0.421% (inactive)"},
      {"smiles": "O=C(NCCOc1ccccc1Cl)C(=O)Nc1ccccc1", "activity change, negative = inhibition": "-13.2% (inactive)"},
      {"smiles": "CC1(c2ccc(Cl)cc2Cl)NC(=O)N(CC(=O)Nc2cccnc2Cl)C1=O", "note": "(stereo unspecified)", "activity change, negative = inhibition": "-1.92% (inactive)"},
      {"smiles": "CCCCOc1ccc(-c2ncc(C(=O)OCC)c(N)n2)cc1", "Potency": "2.69 µM (active)"},
      {"smiles": "CCOc1ccccc1N(CC)C(=O)Nc1cn(C)c(=O)c2ccccc12", "activity change, negative = inhibition": "-0.457% (inactive)"},
      {"smiles": "COc1ccc(/C=C/C(=O)Nc2ccc(C34CC5CC(CC(O)(C5)C3)C4)cc2)cc1OC", "Potency": "0.601 µM (active)"},
      {"smiles": "O=C(COc1ccc2oc3c(c2c1)CCCC3)Nc1ccccn1", "Potency": "1.07 µM (active)"},
      {"smiles": "CN(Cc1ccccc1)S(=O)(=O)c1ccc(F)c(C(=O)Nc2cccc(Cl)c2Cl)c1", "activity change, negative = inhibition": "-12.7% (inactive)"},
      {"smiles": "COc1ccc(CNC(=O)c2ccc(NS(=O)(=O)c3ccc4[nH]c(=O)[nH]c4c3)cc2)cc1OC", "activity change, negative = inhibition": "0.241% (inactive)"},
      {"smiles": "COc1ccc(-c2noc(-c3ccc(C)cc3)n2)cc1", "Potency": "1.51 µM (active)"},
      {"smiles": "Cc1ccc(CNC(=O)Cn2c(=O)ccc3cc(S(=O)(=O)N4CCCC4)ccc32)cc1", "activity change, negative = inhibition": "-6.95% (inactive)"},
      {"smiles": "COC(=O)c1cc(NC2c3ccccc3C(=O)N2c2ccc(Cl)cn2)cc(C(=O)OC)c1", "note": "(stereo unspecified)", "Potency": "6.01 µM (active)"},
      {"smiles": "COc1ccc(NC(=O)c2cn(-c3ccccc3)nc2SC)cc1", "Potency": "15.1 µM (active)"},
      {"smiles": "CCN(CC)S(=O)(=O)c1ccc(C)c(NC(=O)COc2ccc(Br)cc2Cl)c1", "activity change, negative = inhibition": "3.98% (inactive)"},
      {"smiles": "CCCN(CCC)C(=O)C1CCCN(c2ncnc3c2nc2n3CCCCC2)C1", "note": "(stereo unspecified)", "activity change, negative = inhibition": "1.38% (inactive)"},
      {"smiles": "CCC(C(=O)OCC(=O)Nc1ccc(C(=O)Nc2ccc(OC)cc2)cc1)c1ccccc1", "note": "(stereo unspecified)", "activity change, negative = inhibition": "-15.7% (inactive)"},
      {"smiles": "CC1(C)O[C@@H]2[C@H](O1)[C@@H](COS(=O)(=O)O)O[C@H]2n1cnc2c(=O)[nH]cnc21", "activity change, negative = inhibition": "-0.661% (inactive)"},
      {"smiles": "O=C(CCN1C(=O)c2ccncc2C1=O)Nc1ccc2c(c1)OCCO2", "activity change, negative = inhibition": "0.0538% (inactive)"},
      {"smiles": "Clc1ccc(CSc2nncn3c2cc2occc23)cc1", "activity change, negative = inhibition": "-18.1% (inactive)"},
      {"smiles": "O=C(Nc1ccccc1)c1ccco1", "activity change, negative = inhibition": "-18.2% (inactive)"},
      {"smiles": "CCC1(CC)NC(=O)N(Cc2nc3ccccc3s2)C1=O", "activity change, negative = inhibition": "1.69% (inactive)"},
      {"smiles": "O=C(Nc1ccncc1)c1cc(-c2ccccn2)nc2ccc(Br)cc12", "activity change, negative = inhibition": "-3.8% (inactive)"},
      {"smiles": "CC(=O)NC(Cc1c[nH]c2ccccc12)C(=O)O", "note": "(stereo unspecified)", "activity change, negative = inhibition": "5.21% (inactive)"},
      {"smiles": "O=C(COC(=O)Cc1ccc(Br)cc1)Nc1ccc(N2CCOCC2)cc1", "activity change, negative = inhibition": "1.52% (inactive)"},
      {"smiles": "COC(=O)Cc1cc(=O)oc2c(C)c(O)ccc12", "activity change, negative = inhibition": "0.0059% (inactive)"},
      {"smiles": "CC[C@H](C)C(=O)N[C@H]1CCCN1C(=O)/C=C/c1ccccc1", "activity change, negative = inhibition": "4.5% (inactive)"},
      {"smiles": "O=C(CCc1nc(CN2CCN(S(=O)(=O)c3ccc(Cl)cc3)CC2)no1)N1CCCCC1", "activity change, negative = inhibition": "-5.93% (inactive)"},
      {"smiles": "CCc1nnc(NC(=O)c2nc3nccc(C)n3n2)s1", "activity change, negative = inhibition": "1.07% (inactive)"},
      {"smiles": "COc1cc2nc(SCc3ccc(F)cc3)n3nc(CCn4c(C)nc5ccccc54)nc3c2cc1OC", "activity change, negative = inhibition": "3.7% (inactive)"},
      {"smiles": "C=C1CCC(N(O)c2cc(C)on2)C(=C)CCC2C1CC2(C)C", "note": "(stereo unspecified)", "activity change, negative = inhibition": "-0.208% (inactive)"},
      {"smiles": "CSc1nn(Cc2cccc(C)c2)c(N)c1S(=O)(=O)c1ccccc1", "activity change, negative = inhibition": "4.36% (inactive)"},
      {"smiles": "O=C(CCc1nc(CN2CCN(S(=O)(=O)c3ccc(F)cc3)CC2)no1)N1CCCCC1", "activity change, negative = inhibition": "-0.23% (inactive)"},
      {"smiles": "Cc1cccc(NC(=O)c2ccc3ccccc3n2)n1", "Potency": "6.01 µM (active)"},
      {"smiles": "COc1ccc(C(=O)OCC(=O)Nc2cccc(C(C)=O)c2)cc1OC", "activity change, negative = inhibition": "-4.57% (inactive)"},
      {"smiles": "CCOC(=O)N1CCc2c(sc3c2c(=O)n(Cc2ccccc2)c(=O)n3CC(=O)Nc2cccc(C)c2)C1", "activity change, negative = inhibition": "-1.56% (inactive)"},
      {"smiles": "Cc1cccc(NC(=O)Nc2ccc(OCc3ccccc3)cc2)n1", "activity change, negative = inhibition": "-1.92% (inactive)"},
      {"smiles": "CC(NC(=O)c1cccc(S(=O)(=O)N2CCc3ccccc3C2)c1)c1ccco1", "note": "(stereo unspecified)", "activity change, negative = inhibition": "2.97% (inactive)"},
      {"smiles": "Cc1ccc(-c2csc(NC3OC(=O)c4ccccc43)n2)cc1", "note": "(stereo unspecified)", "activity change, negative = inhibition": "-17.7% (inactive)"},
      {"smiles": "O=C(Nc1ccccc1)Nc1nnc(COc2ccccc2F)s1", "activity change, negative = inhibition": "-1.08% (inactive)"},
      {"smiles": "CCOC(=O)c1cc2cc(C)ccc2[nH]1", "Potency": "12 µM (active)"},
      {"smiles": "CCOc1ccc2c(c1)cc(CN(C(=O)CC)C1CCCCC1)c1nnnn12", "activity change, negative = inhibition": "1.41% (inactive)"},
      {"smiles": "Cn1c(SCC(=O)Nc2nccs2)nnc1-c1cccnc1", "activity change, negative = inhibition": "2.95% (inactive)"},
      {"smiles": "CCCCN1C(=O)CC(N2CCOCC2)C1=O", "note": "(stereo unspecified)", "activity change, negative = inhibition": "-0.0203% (inactive)"},
      {"smiles": "O=C(NCCCc1ccccc1)c1ccc2c(c1)sc1nc(-c3ccc(F)cc3)cn12", "activity change, negative = inhibition": "-6.72% (inactive)"},
      {"smiles": "COc1ccc(NC(=O)CN(C)C(=O)/C=C/c2cn(Cc3ccccc3)nc2-c2cccnc2)cc1", "activity change, negative = inhibition": "-3.23% (inactive)"},
      {"smiles": "O=[N+]([O-])/C=C1\\CCCCCN1", "activity change, negative = inhibition": "-0.667% (inactive)"},
      {"smiles": "CC(C)c1ccc(OCC(=O)N(Cc2ccc(N(C)C)cc2)C2CCS(=O)(=O)C2)cc1", "note": "(stereo unspecified)", "activity change, negative = inhibition": "-0.839% (inactive)"},
      {"smiles": "CC(C)(COC(=O)Nc1ccccc1)COC(=O)Nc1ccccc1", "activity change, negative = inhibition": "-14.3% (inactive)"},
      {"smiles": "CCOC(=O)Cn1c(=O)n(Cc2ccc(OC)cc2)c(=O)c2cccnc21", "activity change, negative = inhibition": "2.41% (inactive)"},
      {"smiles": "COc1ccc(-n2c(-c3ccc(OC)c(OC)c3)n[nH]c2=S)cc1", "activity change, negative = inhibition": "0.218% (inactive)"},
      {"smiles": "Cc1ccc(F)cc1S(=O)(=O)N1CCC(c2nc3ccccc3s2)CC1", "activity change, negative = inhibition": "-14.2% (inactive)"},
      {"smiles": "COc1cc(/C=N/NC(=S)Nc2cccnc2)cc(OC)c1O", "Potency": "10.7 µM (active)"},
      {"smiles": "COc1cccc(NC(=O)c2nn(C34CC5CC(CC(C5)C3)C4)cc2[N+](=O)[O-])c1", "activity change, negative = inhibition": "-19.1% (inactive)"},
      {"smiles": "COc1ccc2cc(C(=O)C3CCCN(C(=O)c4sc(C)nc4C)C3)ccc2c1", "note": "(stereo unspecified)", "activity change, negative = inhibition": "-3.22% (inactive)"},
      {"smiles": "CC(C)=C(NC(=O)c1ccccc1)C(=O)N/N=C(\\C)c1ccccc1O", "activity change, negative = inhibition": "4.12% (inactive)"},
      {"smiles": "CN(C)CCCNC(=S)N1CCN(c2nc(-c3ccccc3)cs2)CC1", "activity change, negative = inhibition": "-15.6% (inactive)"},
      {"smiles": "O=C(c1ccccc1F)N1CCC(c2nc3c(nnn3Cc3cccc(F)c3)c(=O)[nH]2)CC1", "activity change, negative = inhibition": "-15.3% (inactive)"},
      {"smiles": "CC1=CC(=C(C#N)c2nc3ccccc3s2)C=C(C)N1c1ccc(F)cc1F", "Potency": "1.35 µM (active)"},
      {"smiles": "O=C(NC1CCCC1)c1cc(-c2ccccc2)on1", "Potency": "5.36 µM (active)"},
      {"smiles": "CC(=O)c1ccc(NC(=O)CSc2c(C(C)C)cnc3c2c(=O)n(C)c(=O)n3C)cc1", "activity change, negative = inhibition": "-12.3% (inactive)"},
      {"smiles": "Cc1ccc2nc(-c3ccc(NC(=O)CN(C)S(=O)(=O)c4ccccc4)cc3)sc2c1", "Potency": "15.1 µM (active)"},
      {"smiles": "CC1CN(C(=S)SCC(=O)c2ccccc2)CC(C)O1", "note": "(stereo unspecified)", "activity change, negative = inhibition": "-1.21% (inactive)"},
      {"smiles": "O=C(COC(=O)CNC(=O)c1ccccc1F)NCC(F)(F)F", "activity change, negative = inhibition": "-1.88% (inactive)"},
      {"smiles": "CCCCOc1ccc(C(=O)N2CC(=O)Nc3ccc(Br)cc3C2c2ccc(F)cc2)cc1", "note": "(stereo unspecified)", "activity change, negative = inhibition": "2.33% (inactive)"}
    ]}
  ]
}
